# Shown are actives, neighbours in structure and some others; about 3.3% of the full set was active somewhere.
# AmpC no deterg: blocks E. coli AmpC beta-lactamase in detergent-free assay; AmpC nitrocefin hydrolysis, absorbance 480 nm, 0.0001% Triton; Potency, µM (highest dose often 57.1 µM), without a hit: at the highest dose activity change, negative = inhibition, usual class: inhibitors; 330,000 compounds, 0.52% hits; AID 485341;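 further: plate controls were no compound for no effect and no enzyme for full effect; nearly all actives have a fitted effect of over 20% in size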
# Target sequence (P00811 whole entry, looked up): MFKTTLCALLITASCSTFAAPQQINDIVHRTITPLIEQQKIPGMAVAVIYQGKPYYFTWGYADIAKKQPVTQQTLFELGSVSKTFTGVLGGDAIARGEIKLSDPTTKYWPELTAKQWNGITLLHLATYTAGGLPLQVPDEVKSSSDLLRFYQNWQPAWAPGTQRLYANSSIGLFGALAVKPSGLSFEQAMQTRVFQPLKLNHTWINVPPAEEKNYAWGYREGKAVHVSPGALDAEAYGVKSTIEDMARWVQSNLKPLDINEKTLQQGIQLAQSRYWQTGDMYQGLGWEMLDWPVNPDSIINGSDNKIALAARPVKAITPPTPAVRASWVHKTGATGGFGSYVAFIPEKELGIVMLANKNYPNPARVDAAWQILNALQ
#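 20 mM phosphate pH 7.0 + 0.01% (detergent screen) or 0.0001% Triton X-100; 5.3 nM AmpC reagent; cpd preinc 15 min RT; nitrocefin (800 uM stock) to start; A480 q20 s × 4 min; Activity was normalised to no-enzyme and no-compound control wells.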
# Tb PYK inh: T. brucei pyruvate kinase inhibition; Q57TT1; TbPYK enzyme, Kinase-Glo Plus ATP luminescence, 45 min; Potency, µM (series often up to 76.8 µM), for inactives: at the top dose activity, negative = inhibition, actives largely listed as inhibitors; 410,000 compounds, 0.12% hits; AID 624173; further: on the % scale 0 is the no-effect control and ±100 the full control effect; nearly all actives have a fitted effect of over 50% in size
#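 ADP (130 uM final) triggers the TbPYK reaction after compound addition; incubation is 45 min at room temperature. Kinase-Glo Plus is then added and luminescence imaged. Normalized data are fitted to concentration-effect curves.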
# SARS PLpro yeast: inhibitors of SARS-CoV papain-like protease in yeast; S. cerevisiae expressing SARS-CoV PLpro, growth rescue; Potency, µM (titrated, usually from 32.9 µM), inactives show top-dose activity, positive = growth rescue, actives largely listed as activators; 330,000 compounds, 0.19% hits; AID 485353; calls by dose curve; further: 0% is about no effect; nearly all actives have a fitted effect of over 55% in size
# RE007 growth inh: less growth of the S. pombe RE007 Vpr strain | 360,000 compounds, 0.21% hits | S. pombe RE007 Vpr strain, BacTiter-Glo ATP luminescence, 24 h | Potency, µM (series often up to 92.2 µM), inactives show top-dose activity change, negative = less growth, usual class: inhibitors; active means well fitted falling curve with a large enough effect; inconclusive means small, poorly fitted or top-dose-only effect; inactive means no such curve, though single readings can be large or run the other way; further: on the % scale 0 is the no-effect control and ±100 the full control effect; nearly all actives have a fitted effect of over 50% in size
#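 Fission yeast RE007 carrying one integrated HIV-1 vpr copy, seeded at OD 0.01 in PMG+AL medium with 23 nL pinned compound. Grown 24 h at 30 degrees; viability read by BacTiter-Glo luminescence after 5 min.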
# Sm TGR block: blocks Schistosoma mansoni thioredoxin glutathione reductase. Q962Y6. purified TGR, DTNB reduction, TNB absorbance 405 nm. Potency, µM (highest dose often 114 µM), for the others: at the top dose activity change, negative = inhibition, most hits filed as inhibitors. 360,000 compounds, 3% hits. AID 485364; further: on the % scale 0 is the no-effect control and ±100 the full control effect; nearly all actives have a fitted effect of over 60% in size
#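 TGR 20 nM + NADPH 100 uM (dispensed conc.), cpd preinc 15 min RT; start with NADPH (500 uM addition) then DTNB (15 mM addition). Kinetic TNB absorbance, 405 nm filter. Four-parameter Hill fit across titration.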
# AmpC inh detg: inhibitors of E. coli AmpC beta-lactamase with detergent; P00811; AmpC hydrolysis of nitrocefin, absorbance 480 nm, 0.01% Triton; Potency, µM (series often up to 114 µM), for the others: at the top dose activity change, negative = inhibition, most hits filed as inhibitors; 370,000 compounds, 0.041% hits; AID 485294;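 further: 0% = no-compound wells and -100% = no-enzyme wells; nearly all actives have a fitted effect of over 25% in size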
#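 AmpC (5.3 nM in the dispensed reagent) in 20 mM phosphate pH 7.0 with 0.01% (detergent screen) or 0.0001% Triton X-100 was preincubated with compounds for 15 min at room temperature. Nitrocefin was then added from an 800 uM solution, and hydrolysis was followed at 480 nm.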
# Numbers without * were called inactive; ? = inconclusive; · = not tested or not shown; [ ] = remark or other dose. Unless noted, the call rests on the fitted dose curve; in most records, active means well fitted curve in the direction sought with a large enough effect; inconclusive means small, poorly fitted or top-dose-only effect, or another doubt; inactive means no such curve, though single readings can be large; an effect the other way counts as inactive or inconclusive. Potency means the concentration at half of the fitted maximal effect.
SMILES,AmpC no deterg,Tb PYK inh,SARS PLpro yeast,RE007 growth inh,Sm TGR block,AmpC inh detg
Cc1ccc(Cl)cc1NC(=O)C1CCCN(S(=O)(=O)c2cccc3cccnc23)C1 (stereo not drawn),·,-3%,·,·,-10%,-9%
CN(Cc1ccccc1)C(=O)CCS(=O)(=O)c1ccc2c(c1)n(C)c(=O)c(=O)n2C,0.5µM*,-3%,8%,-8%,22µM*,?
COc1ccc(C(=O)N/N=C/c2ccc(OC(=O)c3cccc4ccccc34)c([N+](=O)[O-])c2)cc1,28µM*,-13%,-11%,14%,8%,-8%
C#CCOCCOCCOCCNc1nc(N2CCN(C(=O)CCCCCCCCCCNC(=O)[C@H](CCCCN)n3cc(CCO)nn3)CC2)nc(N2CCN(C(=O)CCCCCCCCCCNC(=O)[C@H](CCCCN)n3cc(C[C@@H](C)CC)nn3)CC2)n1,286%,-5%,4%,8%,50µM*,6%
Cc1nc(-n2ncc(C#N)c2N)c2c3c(sc2n1)CCC3,-25%,-5%,10%,-8%,0%,?
COC(=O)c1ccccc1NC(=O)c1nn(C)c2c1COc1ccccc1-2,·,-8%,·,·,7.1µM*,3%
COc1ccc(Nc2cc(NCCCO)c([N+](=O)[O-])c3nonc23)cc1,-1%,2%,2%,3%,3%,1%
COc1ccc(CNC(=O)CSc2ncc3c(n2)-c2cc(Cl)ccc2N(C)S3(=O)=O)cc1,·,-3%,·,·,6%,2%
CCN1C(=NCc2ccc(OC)cc2)N[C@@H](c2ccccc2)[C@H](C(=O)OC)[C@H]1C,-4%,-10%,2%,-10%,-2%,?
CCc1ccc(NC(=O)CSc2nc3nccnc3c(=O)n2CCc2c[nH]c3ccccc23)cc1,·,-16%,·,·,4%,0%
O=C(NC(=S)Nc1ccc(CN2CCOCC2)cc1)c1cccc([N+](=O)[O-])c1,-1%,3%,-24%,-21%,89µM*,-13%
Cn1ncc(S(=O)(=O)Cc2ccccc2)c(Cl)c1=O,0%,-5%,0%,-20%,0.16µM*,-3%
O=C(NN1C(=O)C2C3C=CC(O3)C2C1=O)c1cccc(Br)c1 (stereo not drawn),0%[2.29 µM],-10%,-2%,-11%,22µM*,-3%
CCCCCNC(=O)Cc1cc(=O)[nH]c(=O)[nH]1,50µM*,-5%,4%,7%,-4%,?
CCN(CC)CCCC(C)NC(=O)c1cccc(S(=O)(=O)N2CCc3ccccc32)c1 (stereo not drawn),16%,-1%,-1%,-15%,16µM*,4%
Cc1c(C)c2cc(Cl)c(OCC(=O)NCCCN3CCCC3=O)cc2oc1=O,·,3%,·,-21%,·,·
CCOc1ccccc1NC(=O)CSc1nc2cc(OC)c(OC)cc2c2nc(CCn3c(C)nc4ccccc43)nn12,·,1%,·,·,-5%,1%
CC(C)Sc1nc(NCc2ccco2)c2c3c(sc2n1)COC(C)(C)C3,30%,-9%,-10%,17%,22µM*,?
CCOC(=O)c1cc(-c2ccccc2)n(CCCC(=O)Nc2cccc(Cl)c2C)c1C,·,-6%[15.4 µM],·,·,37%,3%
COc1nccnc1NS(=O)(=O)c1ccc(NC(=S)NC(=O)c2cccc(F)c2)cc1,-35%,-2%,-3%,-12%,45µM*,-5%
CCC(Oc1ccc(F)cc1)C(=O)Nc1c(C(=O)c2ccc(C)cc2)oc2ccccc12 (stereo not drawn),·,-1%,·,·,12%,24%
COc1ccc(CNC(=O)C(=O)NCC(c2ccco2)S(=O)(=O)c2cccs2)cc1 (stereo not drawn),·,-11%,·,·,18µM*,-1%
S=c1[nH]nc(-c2ccc(Cl)cc2Cl)n1-c1ccccc1,-25%,-21%,0%,14%,5%,2%
COc1ccccc1CNC(=O)CCCCn1c(=O)c2ccccc2n(Cc2c(C)cc(C)cc2C)c1=O,·,-4%,·,·,0%,26%
COc1ccc(N2C(=O)CC(N3CCN(c4ccc(S(C)(=O)=O)cc4)CC3)C2=O)cc1 (stereo not drawn),-9%,-5%,-2%,-25%,18µM*,?
SMILES,AmpC no deterg,Tb PYK inh,SARS PLpro yeast,RE007 growth inh,Sm TGR block,AmpC inh detg
CSc1nc(SCC(=O)NCc2ccco2)c2c3c(sc2n1)COC(C)(C)C3,-21%,-15%,-10%,3%,-18%,-17%
COc1cc(/C=C2\C(=O)ON=C2c2ccccc2)cc(OC)c1OC,-34%,?,1%,4%,8.9µM*,0%
CCOC(=O)c1c(C)n(OCc2ccccc2)c2ccc3nonc3c12,-34%,0%,-5%,-1%,-14%,-7%
O=C(CCS(=O)(=O)c1ccc(Br)cc1)Nc1ccc(F)cc1F,·,-5%,·,·,-27%,-7%
O=S(=O)(N=C1C=CC(=NS(=O)(=O)c2ccccc2)c2ccccc21)c1ccccc1,·,-5%,·,-11%,·,·
CCSc1nc2c([nH]c3ccccc32)c(=O)n1-c1ccc(F)cc1,·,2%,·,·,5%,-7%
CCOc1ccc(N2C(=O)CC(N(Cc3ccco3)C(=O)CC)C2=O)cc1 (stereo not drawn),0%,-13%,-1%,-5%,·,-5%
CNc1ccc(S(=O)(=O)NCC(=O)OCC(=O)Nc2cccc(Cl)c2Cl)cc1[N+](=O)[O-],25µM*,-4%,-8%,-18%,-6%,-4%
CCOc1ccc2nc(SC3CC(=O)N(c4ccc(OC)cc4)C3=O)sc2c1 (stereo not drawn),-29%,-2%,-7%,-20%,-31%,3%
O=C(O)/C=C/C(=O)Nc1ccccc1SC(F)(F)C(F)(F)C(F)(F)F,-22%,-19%,-5%,3%,45µM*,-2%
